Source: PubChem BioAssay AID1159580 (chemical genetic matrix, 2015)
Several values for one entry are separate records, joined by “and”; a condition that tells them apart may be missing. Equal values may be shown once. Screen size: about 5,500 compounds; about 2,000 (36%) were called active. Roughly 18% stayed inconclusive and do not appear here. Cut-off read from the data, not from the text of the source: active = normalized growth mostly below about 0.91 (no sharp cut-off); inconclusive = no clear call, values can overlap the other calls; inactive = mostly above about 0.92. The list shows a part of the results.

Test: chemical genetic growth profiling, strain panel (AID 1159580);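 note: tested at 20 µM; growth read once vehicle control cultures reached saturation at 30 °C; 1 = growth at the plate median or of vehicle wells; lower values mean less growth of the strain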
Details: S. cerevisiae deletion strains, growth OD

Measured: normalized growth

CC[C@H]1OC(=O)[C@H](C)[C@@H](O[C@H]2C[C@@](C)(OC)[C@@H](O)[C@H](C)O2)[C@H](C)[C@@H](O[C@@H]2O[C@H](C)C[C@H](N(C)C)[C@H]2O)[C@](C)(O)C[C@@H](C)[C@@H]2N[C@@H](COCCOC)O[C@H]([C@H]2C)[C@]1(C)O
inactive: locus YAL021C, strain ccr4, hits give low values 0.991 | locus YAL026C, strain drs2, hits give low values 0.993 | locus YAL030W, strain snc1, hits give low values 0.999 | locus YBL061C, strain skt5, hits give low values 0.982 | locus YBR009C, strain hhf1, hits give low values 0.995 | locus YBR021W, strain FUR4, hits give low values 1.01 | locus YBR023C, strain chs3, hits give low values 0.993 | locus YBR171W, strain sec66, hits give low values 0.977 | locus YBR229C, strain ROT2, hits give low values 1.01 | locus YBR231C, strain swc5, hits give low values 0.992 | locus YBR279W, strain paf1, hits give low values 0.998 | locus YCL011C, strain gbp2, hits give low values 0.99 | locus YCL016C, strain dcc1, hits give low values 0.985 | locus YCL029C, strain bik1, hits give low values 1.01 | locus YCL061C, strain MRC1, hits give low values 0.982 | locus YCL069W, strain vba3, hits give low values 0.988 | locus YCR088W, strain abp1, hits give low values 0.999 | locus YDL005C, strain med2, hits give low values 0.978 | locus YDL035C, strain GPR1, hits give low values 1.01 | locus YDL040C, strain nat1, hits give low values 0.996 | locus YDL074C, strain BRE1, hits give low values 1.01 | locus YDL101C, strain DUN1, hits give low values 1.05 | locus YDL185W, strain tfp1, hits give low values 1 | locus YDL192W, strain arf1, hits give low values 1.01 | locus YDR001C, strain nth1, hits give low values 0.995 | locus YDR069C, strain doa4, hits give low values 0.995 | locus YDR101C, strain arx1, hits give low values 0.984 | locus YDR137W, strain rgp1, hits give low values 1 | locus YDR159W, strain sac3, hits give low values 0.985 | locus YDR162C, strain NBP2, hits give low values 1 | locus YDR195W, strain ref2 0.966 | locus YDR297W, strain sur2, hits give low values 1 | locus YDR318W, strain mcm21, hits give low values 1.01 | locus YDR334W, strain swr1, hits give low values 0.986 | locus YDR335W, strain msn5, hits give low values 0.998 | locus YDR388W, hits give low values 1.01 | locus YDR392W, strain spt3, hits give low values 0.989 | locus YDR502C, strain sam2, hits give low values 0.997 | locus YEL003W, strain gim4, hits give low values 1 | locus YEL037C, strain rad23, hits give low values 0.997 | locus YEL061C, strain CIN8 (second series), hits give low values 0.998 | locus YEL061C, strain CIN8, hits give low values 1.01 | locus YER015W, strain faa2, hits give low values 1 | locus YER016W, strain bim1, hits give low values 0.987 | locus YER110C, hits give low values 1.01 | locus YER111C, strain swi4, hits give low values 0.991 | locus YER155C, strain BEM2 (second series), hits give low values 0.999 | locus YER155C, strain BEM2, hits give low values 1.01 | locus YER167W, strain BCK2, hits give low values 1 | locus YFR010W, strain ubp6, hits give low values 0.988 | locus YGL078C, strain dbp3, hits give low values 1.01 | locus YGL167C, strain pmr1, hits give low values 0.991 | locus YGL173C, strain kem1, hits give low values 0.984 | locus YGL227W, strain vid30, hits give low values 0.99 | locus YGL240W, strain doc1, hits give low values 0.989 | locus YGL248W, strain PDE1, hits give low values 1.02 | locus YGL253W, strain hxk2, hits give low values 0.998 | locus YGR135W, strain pre9, hits give low values 1.04 | locus YGR252W, strain gcn5, hits give low values 0.991 | locus YHR013C, strain ard1, hits give low values 0.952 | locus YHR027C, strain rpn1, hits give low values 0.983 | locus YHR030C, strain SLT2, hits give low values 1 and 1.04 | locus YHR079C, strain IRE1 (second series), hits give low values 1.01 | locus YHR079C, strain IRE1, hits give low values 1.03 | locus YHR094C, strain hxt1, hits give low values 1.01 | locus YHR129C, strain ARP1, hits give low values 1.01 | locus YHR142W, strain chs7, hits give low values 0.997 | locus YHR200W, strain rpn10, hits give low values 1.01 | locus YIL066C, strain RNR3, hits give low values 1.01 | locus YIL073C, strain SPO22, hits give low values 1.06 | locus YIL125W, strain kgd1, hits give low values 1 | locus YIR030C, strain dcg1, hits give low values 1.02 | locus YJL092W, strain hpr5, hits give low values 0.991 | locus YJL095W, strain BCK1 (second series), hits give low values 0.982 | locus YJL095W, strain BCK1, hits give low values 1.06 and 1 | locus YJL115W, strain asf1, hits give low values 0.995 | locus YJL129C, strain trk1, hits give low values 1.01 | locus YJL134W, strain LCB3, hits give low values 1.01 | locus YJL154C, strain vps35, hits give low values 0.993 | locus YJL164C, strain tpk1, hits give low values 1 | locus YJL166W, strain qcr8, hits give low values 0.993 | locus YJL168C, strain set2, hits give low values 1 | locus YJL187C, strain SWE1 (second series), hits give low values 1.05 | locus YJL187C, strain SWE1, hits give low values 0.991 | locus YJR043C, strain POL32, hits give low values 0.989 | locus YJR066W, strain TOR1, hits give low values 0.982
